# Measurements published in PubChem BioAssay (EPA / NIEHS).
# Where “and” joins values, the source holds several entries; their conditions need not be identical. Equal values may be shown once. Where a structure was tested more than once in an assay, its records may differ in their call. Calls of active or inactive are those of the source. How the source made its calls: active means hit-call score of the fitted dose curve at least 0.9, where 1 is the maximum; inactive means score below 0.9.
# Read-out: Plasminogen activator inhibitor-1 (PAI1), SERPINE1 (gene 5054)
# Experiment: BSK_hDFCGF_PAI1: BioMAP Diversity Plus: hDFCGF Assay for Plasminogen activator inhibitor-1 (PAI1) Biomarker Activity (AID 2283066)
# Conditions: primary human foreskin fibroblasts; actives raise or lower the signal
# Method: BSK_hDFCGF is a cell-based, multiplexed-readout assay that uses foreskin fibroblast, a human skin primary cell, with measurements taken at 24 hours after chemical dosing in a 96-well plate.BSK_hDFCGF_PAI1 is an assay component measured in the BSK_hDFCGF assay. It measures PAI-1 antibody related to regulation of gene expression using ELISA technology.Data from the assay component BSK_hDFCGF_PAI1 was analyzed into 1 assay endpoint. This assay endpoint, BSK_hDFCGF_PAI1, was analyzed with bidirectional fitting relative to DMSO as the negative control and baseline of activity. Using a type of binding reporter, gain or loss-of-signal activity can be used to understand changes in the signaling as they relate to the gene SERPINE1. Furthermore, this assay endpoint can be referred to as a primary readout, because this assay has produced multiple assay endpoints where this one serves a signaling function. To generalize the intended target to other relatable targets, this assay endpoint is annotated to the cytokine intended target family, where the subfamily is plasmogen activator inhibitor.
# The levels of cell surface (or secreted, indicated by the prefix "s") biomarker endpoints were measured by ELISA. Overt cytotoxicity to cells in confluent adherent cultures (all systems other than the BT system) was assessed by measuring total protein levels using sulforhodamine B (SRB) staining in parallel cultures at the time of biomarker measurements, indicated as SRB endpoints. For proliferation assays for adherent cell types, individual cell types are cultured at sub-confluence and relative cell numbers quantified by SRB staining at time points optimized for each system (48 h: 3C and CASM3C systems; 72 h: BT and HDF3CGF systems; 96 h: SAg system). SRB was performed by staining cells with 0.1% SRB after fixation with 10% TCA and reading wells at 560 nm.Viability and proliferation of PBMC (T cells) was quantified by Alamar Blue reduction for the SAg and BT systems. For PBMC viability (referred to as PBMC Cytotoxicity within the assay endpoint names), cells were plated (75,000/well in a 96-well plate) and then chemical samples added for 1 h before addition of activators, SEB and TSST-1 (20 ng/mL final concentration each). Cells were incubated for 90 h. Then, Alamar Blue (20 uL/well) (Invitrogen, Cat DAL1100) was added for 6 h, and the plates were read with a fluorescence microplate reader at 546/580 nm (excitation/emission). For PBMC proliferation, cells were plated and activated as above but incubated for only 16 h prior to addition of Alamar Blue. Plates were read after 6 h.
Compound,AC50,outcome
CC(C)CCCCCOC(=O)CS,9.15 µM (active),–
C=C(C)C(=O)OCCCCCCCCCCCC,–,inactive
CCOC(=O)C1=NOC(c2ccccc2)(c2ccccc2)C1,–,inactive
CCCC(C)C(=O)OCC (stereo not given),–,inactive
Cc1c(O)cccc1O,–,inactive
Oc1c(Cl)cc(Cl)c(Cl)c1Cl,24.6 µM (active),–
Nc1cccc(N)n1,–,inactive
CC/C=C\C/C=C\C/C=C\CCCCCCCC(=O)OC,6.64 µM (active),–
CC(CCC(=O)O)(c1ccc(O)cc1)c1ccc(O)cc1,–,inactive
C=CC(=O)NCOCCCC,–,inactive
Oc1ccc(/C=C/c2cc(O)cc(O)c2)cc1,0.474 µM (active),–
O=C(Oc1ccccc1)c1ccccc1C(=O)Oc1ccccc1,20 µM (active),–
C=CCCCCCCCCC=O,–,inactive
CCCCCCOC(=O)CCCCC(=O)OCCCCCC,–,inactive
CCCCCCC=O,–,inactive
CC(Cl)COP(=O)(OCC(C)Cl)OCC(C)Cl (stereo not given),–,inactive
c1ccc(Nc2cccc3ccccc23)cc1,13.1 µM (active) and 12.3 µM (active),–
CCC1(C)C(=O)N(Cl)C(=O)N1Cl (stereo not given),–,inactive
C=CC(=O)NC(C)(C)C,–,inactive
CCCCCCCCC(CO)CCCCCC (stereo not given),3.75 µM (active),–

Compound,AC50,outcome
CCCCC1C(=O)N(c2ccccc2)N(c2ccccc2)C1=O,–,inactive
CC1(C)CC(O)CC(C)(C)N1[O],–,inactive
CCOC(=O)/C=C\C(=O)OCC,–,inactive
CC1=CC=C(C(C)C)CC1,–,inactive
COc1ccc(C(=O)/C(Br)=C\C(=O)O)cc1,28.9 µM (active),inactive
CCCCCCCCCCCC(C)=O,–,inactive
CCCCCCCO,–,inactive
CC=C(C)C=CC=C(C)C,0.016 µM (active),–
Clc1cc(Cl)c(Cl)c(Cl)c1Cl,–,inactive
CC(C)C(=O)OCCc1ccccc1,–,inactive
CCN1CN(CC)CN(CC)C1,–,inactive
CC(c1cc(C(C)(C)C)cc(C(C)(C)C)c1O)c1cc(C(C)(C)C)cc(C(C)(C)C)c1O,0.358 µM (active),–
CC(C)[N+](C)(CCOC(=O)C1c2ccccc2Oc2ccccc21)C(C)C,–,inactive
c1ccc2c(c1)[nH]c1ccccc12,–,inactive
Fc1ccc(Br)cc1,–,inactive
c1ccc2sc(SSN3CCOCC3)nc2c1,4.82 µM (active),–
CCNc1nc(NC(C)(C)C)nc(OC)n1,–,inactive
CC=C(C)C(C)=O,–,inactive
CC/C=C\CCOC(=O)c1ccccc1O,11.6 µM (active),–
